An excerpt weighted towards active compounds, which were near 19% of everything screened.
DT40 TDP1 CPT = growth inhibition of DT40 Tdp1-/-;hTDP1 cells with camptothecin (screen for TDP1 inhibitors) | AID 686979 | Potency, µM (titrated, usually from 46.2 µM), for inactives: at the highest dose activity change, negative = growth inhibition, hits mostly inhibitors | chicken DT40 Tdp1-/-;hTDP1 cells + 20 nM CPT, ATP luminescence, 48 h | hit rate 12% among 420,000; note: nearly all actives have a fitted effect of over 55% in size
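Chicken DT40 Tdp1-/- cells stably complemented with human TDP1 were seeded at 400 cells/well in medium containing 20 nM camptothecin, exposed to pin-transferred compounds, and grown at 37 °C for at least 48 hr. Viability was read as ATP luminescence.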
RORgamma inh = ROR gamma (mouse) transcription inhibition; Potency, µM (top dose mostly 53.6 µM), for the others: top-dose activity change, negative = inhibition, most hits filed as inhibitors; Drosophila S2 Gal4-RORgamma UAS-luciferase reporter, 20 h; AID 2551; hit rate 5.4% among 310,000; P51450; note: nearly all actives have a fitted effect of over 60% in size
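ROR gamma transcriptional activity was tracked as Gal4-UAS luciferase output in stably transfected Drosophila Schneider cells, with compound added 1 hr before 700 uM copper sulfate induction and a 20 hr ambient-temperature incubation.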
TDP1 inh = inhibitors of human tyrosyl-DNA phosphodiesterase TDP1; recombinant TDP1, AlphaScreen DNA substrate cleavage; hit rate 0.28% among 350,000; Q9NUW8; Potency, µM (doses to about 130 µM), without a hit: at the top dose activity change, negative = inhibition, usual class: inhibitors; note: nearly all actives have a fitted effect of over 40% in size
Target sequence (Q9NUW8 whole entry, looked up): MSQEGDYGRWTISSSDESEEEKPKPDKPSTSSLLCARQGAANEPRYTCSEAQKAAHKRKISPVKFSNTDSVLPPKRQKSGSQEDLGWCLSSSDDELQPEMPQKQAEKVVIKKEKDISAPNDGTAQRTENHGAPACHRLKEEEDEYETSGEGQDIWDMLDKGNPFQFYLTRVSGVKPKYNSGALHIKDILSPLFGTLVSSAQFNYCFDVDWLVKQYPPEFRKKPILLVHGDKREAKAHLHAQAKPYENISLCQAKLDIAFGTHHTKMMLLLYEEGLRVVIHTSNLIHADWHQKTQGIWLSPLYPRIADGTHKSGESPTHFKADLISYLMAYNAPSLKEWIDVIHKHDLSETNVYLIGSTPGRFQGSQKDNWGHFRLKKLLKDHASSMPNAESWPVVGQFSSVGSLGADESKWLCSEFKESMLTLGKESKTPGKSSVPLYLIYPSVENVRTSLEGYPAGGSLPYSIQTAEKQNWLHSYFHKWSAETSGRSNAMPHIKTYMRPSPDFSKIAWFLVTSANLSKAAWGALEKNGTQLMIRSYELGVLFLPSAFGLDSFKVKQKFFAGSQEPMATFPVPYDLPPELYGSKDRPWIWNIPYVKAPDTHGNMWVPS
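Compounds were preincubated with Tdp1 (1 nM final) for 15 min at room temperature before substrate (15 nM final) started a 5 min reaction; beads (10 ug/ml final) were then added for 10 min before AlphaScreen detection.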
Gal4-VP16 FLuc = Gal4-VP16 reporter inhibition counter-screen; Drosophila S2 Gal4-VP16 UAS-luciferase, luminescence, 20 h; Potency, µM (doses to about 53.6 µM), for inactives: at the highest dose activity, negative = inhibition, most hits filed as inhibitors; hit rate 3.5% among 310,000; AID 2546;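 note: Gal4-VP16 expression switched on by copper sulfate through the metallothionein promoter; nearly all actives have a fitted effect of over 50% in size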
TDP1 cell noCPT = qHTS for Inhibitors of human tyrosyl-DNA phosphodiesterase 1 (TDP1): qHTS in cells in absence of CPT. DT40 Tdp1-/- hTDP1 cells, no CPT, ATP luminescence, 48 h. Potency, µM (highest dose often 46.2 µM), inactives show top-dose activity change, negative = growth inhibition, hits mostly inhibitors. hit rate 15% among 420,000. AID 686978, 2013; note: nearly all actives have a fitted effect of over 55% in size
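Luminescent ATP content (CellTiter-Glo) served as the growth readout. Knockout chicken DT40 cells expressing human TDP1 were exposed to compounds without camptothecin for a minimum 48 hr at 37 °C.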
The depositor's hits bear a star; ? = inconclusive; · = not tested or not shown; [ ] = dose if it differs, or a comment. Calls come from the whole dose curve; as a rule, active = well fitted curve in the direction sought with a large enough effect; inconclusive = small, poorly fitted or top-dose-only effect, or another doubt; inactive = no such curve, though single readings can be large; an effect the other way counts as inactive or inconclusive. % is set by controls: 0 for no effect and ±100 for the full control effect; potency is the fitted concentration of half-maximal effect.

SMILES	DT40 TDP1 CPT	RORgamma inh	TDP1 inh	Gal4-VP16 FLuc	TDP1 cell noCPT
Cc1cs/c(=N/C(=S)Nc2ccccc2)n1C	8%	1.6µM*	0%	10µM*	-3%
Cc1cccn2c(=O)c3cc(C(=O)N4CCOCC4)n(C)c3nc12	14%	-11%	1%	7%	-1%
CCn1c(C)c(C)c2cc(C(=O)N3CCc4ccccc4C3)ccc21	?	?	18%	?	15µM*
Clc1ccc(-c2csc3ncnc(N4CCc5ccccc5C4)c23)cc1	?	-18%	-3%	10%	21µM*
CCN(C(=O)CSc1nnc(-c2ccc(Cl)cc2)o1)c1ccccc1	?	·	-8%	·	21µM*
CC(=O)NCCc1ccc(C(=O)Cn2cnc3ccccc3c2=O)cc1	-1%	-4%	·	-8%	3%
COc1ccc(CCC(=O)NCCc2csc(-c3ccc(C(F)(F)F)cc3)n2)cc1	·	·	-1%	·	·
CC[C@@]12C(=O)N(c3cccc(Cl)c3)C(=O)N1[C@H](c1ccc(Br)cc1)[C@@H]1C(=O)N(C(C)(C)C)C(=O)[C@@H]12	26µM*	·	0%	·	16µM*
COc1cccc(-n2cc(C(=O)NCCc3cccc(C)c3)c3ccccc3c2=O)c1	?	·	0%	·	18µM*
Cc1ccc(CNC(=O)Cn2nc(N3CCN(c4ccccc4)CC3)ccc2=O)cc1	-3%	·	5%	·	?
COc1cc(C(=O)N/N=C/c2ccccn2)cc(OC)c1OC	3.3µM*	?	9%	-8%	4.6µM*
Cc1cnn(C(=O)c2ccccc2Br)c1	-2%	-12%	7%	-5%	4%
C[C@H]1NC(=O)[C@@]2(C)[C@@H](c3ccccc3)[C@H]3COc4ccccc4[C@@H]3N2C1=O	5%	·	0%	·	-3%
CCN1CCN(S(=O)(=O)c2ccc(C(C)(C)C)cc2)CC1	1%	2%	·	2%	-14%
Cc1ccc(/C=C(\C#N)C(=O)Nc2cccc(Cl)c2)o1	1.3µM*	·	-4%[12.3 µM]	·	-14%
CCc1ccc(N2CN(Cc3ccco3)CNC2=S)cc1	18%	3.5µM*	3%	?	?
O=C1/C(=C/c2ccccc2)CCC1C1CCCC1 (centres undefined)	3%	-20%	-3%	1%	7%
CSc1cccc(CNC(=O)CC2C(=O)NCCN2CC(C)(C)C)c1 (centres undefined)	3%	-5%	-1%	21%	-14%
COc1ccc(/C(C)=N/NC(=O)Cc2ccc(Cl)cc2)cc1	11%	3%[1.91 µM]	·	0%	-8%
CC1(C(=O)Nc2ccc3c(c2)OCO3)CCN1C(=O)CC1CC1 (centres undefined)	-12%	·	·	·	-9%
CSCc1cc(N(C)c2ccccc2)nc(-c2ccccc2)n1	-27%	1%	·	3%	-22%
COc1cc(OC)c(C(=O)NNC(=O)CN(C)S(=O)(=O)c2ccc(Cl)cc2)cc1OC	-16%	·	1%[0.505 µM]	·	-8%
CCc1ccc(C2(O)CC(C(F)(F)F)=NN2C(=O)Cc2ccc([N+](=O)[O-])cc2)cc1 (centres undefined)	?	?	0%	-5%	?
COc1cccc(CNC(=O)C2CCN(Cc3cc4ccccc4n3Cc3ccccc3)CC2)c1OC	?	·	8%	·	?
O=C(CNC(=O)c1ccc(Cl)cc1)OCc1cc(=O)n2nc(C3CC3)sc2n1	5%	·	8%	·	-5%
SMILES	DT40 TDP1 CPT	RORgamma inh	TDP1 inh	Gal4-VP16 FLuc	TDP1 cell noCPT
COc1ccc(OC)c(-c2csc(NC(=O)C3c4ccccc4Oc4ccccc43)n2)c1	9%	-13%	0%	5%	-4%
CC1=CC(C)(C)N2C(=O)C3(SCC(=O)N3c3ccc(F)cc3)c3cc(C)cc1c32 (centres undefined)	29µM*	16µM*	8%	0%	10µM*
COC[C@@H]1CCCN1c1ccc2c(c1)O[C@@H](COCc1ccccc1)CN([C@H](C)c1ccccc1)S2(=O)=O	?	·	·	·	23µM*
Cc1ccc(C(c2nnnn2C2CCCC2)N2c3ccccc3CC2C)cc1 (centres undefined)	?	?	0%	?	18µM*
O=C(COc1cccc2ccccc12)N/N=C/c1ccncc1	-19%	17%	5%	-3%	-21%
C=CCn1c(C)cc(C(=O)CN2C(=O)NC3(CCCc4ccccc43)C2=O)c1C (centres undefined)	?	26%	4%	-4%	?
Cc1ccc(S(=O)(=O)N2CCCCC2)cc1NC(=O)CN1C(=O)c2ccccc2S1(=O)=O	-9%	·	-7%	·	14%
Cc1ccc2c(c1)c1c(n2CC(O)CNC(C)(C)C)CCCC1 (centres undefined)	?	-14%	4%	6%	?
CC1(C)CC(=O)C2=C(C1)NC(Nc1nc3ccccc3o1)=NC21CCCC1	?	-15%	2%	-8%	-26%
CN(C)S(=O)(=O)c1ccc(NC(=O)/C=C/c2ccccc2Cl)cc1	?	0.5µM*	1%	-10%	23µM*
COc1cc2c(cc1NC(=O)CC1SC(N3CCCC3)=NC1=O)oc1ccccc12 (centres undefined)	?	16%	-2%	2%	21µM*
Cn1c(-c2sccc2OCc2ccc(Cl)cc2Cl)n[nH]c1=S	?	2.8µM*	·	7.1µM*	?
Cc1ccc(NC(=O)c2ccc([N+](=O)[O-])o2)c(C)c1	23µM*	24%	8%	-5%	?
O=C(NCc1ccco1)c1ccc2c(c1)N(Cc1ccc(Cl)cc1)C(=O)c1ccccc1S2=O (centres undefined)	?	·	6%	·	18µM*
Cc1ccccc1CN1C(=O)CSCC1(C)C(=O)NC(C)C (centres undefined)	23%	·	·	·	20%
COc1ccc(OCC(=O)Nc2nc3ccccc3[nH]2)cc1	-26%	0.79µM*	4%	7%	?
CNC1=C(Cl)C(=O)c2ccncc2C1=O	·	2.8µM*	1%	5.6µM*	·
CC1=C(C(=O)Nc2cccc(C(F)(F)F)c2)C2(CCCCCC2)OC1=O	16µM*	·	7%	·	?
COc1ccccc1-c1cn[nH]c(=S)n1	-20%	8.9µM*	5%	?	-29%
